According to PubChem BioAssay AID686979 (National Center for Advancing Translational Sciences (NCATS), 2013):
The whole screen tested about 420,000 compounds, of which about 50,000 (12%) were called active. Inconclusive results (about 26%) are left out. For the sample, actives were picked, then their nearest neighbours and some compounds at random. Values without a mark were called inactive. Calls come from the whole dose curve; as a rule, active = well fitted inhibition curve with a large enough effect; inconclusive = small, poorly fitted or top-dose-only effect; inactive = flat fitted curve, though single readings scatter.

Assay: qHTS for Inhibitors of human tyrosyl-DNA phosphodiesterase 1 (TDP1): qHTS in cells in presence of CPT; note: nearly all actives have a fitted effect of over 55% in size
Conditions: chicken DT40 Tdp1-/-;hTDP1 cells + 20 nM CPT, ATP luminescence, 48 h; series mostly up to 46.2 µM; activity change, negative = growth inhibition: at the top concentration
Outline: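 Chicken DT40 Tdp1-/- cells complemented with human TDP1, 400 cells/well, exposed to compounds plus 20 nM camptothecin for at least 48 h at 37 C; viability read as ATP content by CellTiter-Glo luminescence.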
% is set by controls: 0 for no effect and ±100 for the full control effect; potency is the fitted concentration of half-maximal effect.

Row | Compound | activity change, negative = growth inhibition | Potency
1 | CC(=O)Nc1ccc2c3c(ccc([N+](=O)[O-])c13)CC2 | -4.5% | 
2 | Cc1ccc(Cc2cnc(N)s2)o1 | -11.8% | 
3 | CC(C)(C)n1cnnc1Sc1ccc([N+](=O)[O-])cn1 | 20.6% | 
4 | COc1ccccc1N1CCN(Cc2cc(OC)c3c(c2)OCO3)CC1 | -23.6% | 
5 | COc1ccc(Nc2cc(=O)oc3ccccc23)cc1 |  | 2.91 µM (active)
6 | COc1ccccc1CCC(=O)NNC(=O)c1ccncc1 | 15.3% | 
7 | Cc1ccnc(NS(=O)(=O)c2ccc(NC(=O)c3ccc(S(=O)(=O)N4CCOCC4)cc3)cc2)n1 | -0.712% | 
8 | COc1ccc2[nH]cc(CCNc3cc(-c4ccccc4CN(C)C)ncn3)c2c1 | -26.4% | 
9 | CC(=O)Oc1cccc(C(=O)Nc2ccccc2NC(=O)c2cccc(OC(C)=O)c2)c1 | -13.8% | 
10 | NNc1nnc(NN)c2ccccc12 | -1.76% | 
11 | COc1cccc(-c2cnc(OC(C)(C)C)nc2OC(C)(C)C)c1 | 0.304% | 
12 | COc1ccc(CCNS(=O)(=O)c2ccc(F)cc2)cc1OC | -13.6% | 
13 | Cc1ccc(NC(=O)C2CCC(C(C)(C)C)CC2)cc1S(=O)(=O)N1CCOCC1 (stereo not given) |  | 13 µM (active)
14 | Nc1nc(/C(=C/CC(=O)O)C(=O)N[C@@H]2C(=O)N3C(C(=O)O)=CCS[C@H]23)cs1 | -22.6% | 
15 | Cc1nn2cc(-c3ccc(Cl)cc3)cnc2c1Br | 18.4% | 
16 | COCCNC(=O)CSc1nc2sccc2c(=O)n1-c1ccccc1 | -4.25% | 
17 | COc1ccc(C2C(C(C)=O)=C(O)C(=O)N2Cc2cccnc2)cc1 (stereo not given) | -2.63% | 
18 | CC(=O)Nc1ccc(Nc2ncnc3c2nnn3Cc2ccccc2Cl)cc1 | 17.7% | 
19 | Cc1cccc(N2O[C@H]3C=CC2CCCC3)n1 | 2.68% | 
20 | COc1cc(C(=O)N2CCC(c3ccncc3)CC2)cc(OC)c1OC | -4.5% | 
21 | O=C1c2ccccc2C(=O)N1CCOc1ccc(F)cc1 | 12.8% | 
22 | Cn1c(CNC(=O)c2ccccc2F)nnc1SCc1ccc(F)cc1 | -7.86% | 
23 | CSc1ccc(NC(=O)Cn2nnnc2-c2ccccc2F)cc1 | 4.04% | 
24 | COc1ccccc1N1CCN(/N=C/c2ccc(O)cc2O)CC1 | -23.9% | 
25 | CCN(C(=O)COC(=O)c1cc(S(=O)(=O)N2CCc3ccccc32)ccc1OC)C1CCS(=O)(=O)C1 (stereo not given) | 1.42% | 

Row | Compound | activity change, negative = growth inhibition | Potency
26 | CCN1CN(Cc2ccccc2)CNC1=S | -9.4% | 
27 | CC[C@]12c3[nH]c4cc(CCC(=O)N(C)C)ccc4c3CCN1C(=O)[C@@H](CC(=O)NCc1ccco1)C[C@@H]2C(=O)N1CCN(C(=O)c2ccco2)CC1 | -19% | 
28 | COc1ccc(-c2nc(N)sc2C2(O)C(=O)Nc3c(Br)cc(F)cc32)cc1OC (stereo not given) | 0.824% | 
29 | CC(NC(=S)Nc1ccc(OC(F)F)cc1)c1ccc(F)cc1 (stereo not given) |  | 14.6 µM (active)
30 | CCCn1c2ccccc2c2cnn(CC(=O)NCCCOC(C)C)c(=O)c21 |  | 23.1 µM (active)
31 | Cc1sc2nc(COC(=O)C(NC(=O)c3ccc(Cl)cc3Cl)C(C)C)[nH]c(=O)c2c1C (stereo not given) | -20.6% | 
32 | CCCCCCn1c(=O)n2n(c1=O)C[C@]1(OC(=O)NCc3ccc(OC)c(OC)c3)CN(S(=O)(=O)c3ccc(C)cc3)C[C@]1(O)C2 |  | 23.1 µM (active)
33 | COc1cc(OC)c2c(-c3cccc(-c4cccc(N)c4)c3)cc(=O)oc2c1 |  | 4.61 µM (active)
34 | CCc1nn(CC(=O)Nc2cccc(C)c2C)c(=O)c2cc3sccc3n12 | -1.63% | 
35 | C=CCNC(=O)c1ccc(C)c(Br)c1 | 25.2% | 
36 | COc1cccc(NC(=O)CSc2nnc(Cc3ccc(OC)c(OC)c3)o2)c1 | 0.397% | 
37 | CSc1nc2nc(-c3cccc(C(F)(F)F)c3)ccn2n1 | 15.5% | 
38 | CN(C)S(=O)(=O)c1cc(C(=O)Nc2ccn(C)n2)c(Cl)cc1Cl | -4.09% | 
39 | O=C(COC(=O)c1cc(-c2cccs2)nn1-c1ccccc1)Nc1cc([N+](=O)[O-])ccc1Cl | 8.85% | 
40 | CC(=O)Nc1cc2ccc(OC(C)=O)cc2oc1=O |  | inactive
41 | COc1ccc(Cl)cc1CSc1ncn[nH]1 | 0.877% | 
42 | COc1ccc(CCNc2nc3ccc(C)cc3n3cnnc23)cc1OC |  | 14.6 µM (active)
43 | O=C(Nc1ccc(N2CCOCC2)c(Cl)c1)c1ccc(S(=O)(=O)N2CCOCC2)cc1 | -19.1% | 
44 | COc1cc(OC)c(C(=S)N2CCCC2)cc1OC | -22% | 
45 | CCOC(=O)C1=C(C)N(C[C@@H]2CC[C@@H](Cc3ccc(-c4ccccc4)cc3)O2)C(=O)NC1c1ccc([N+](=O)[O-])cc1 (stereo not given in full) |  | 23.1 µM (active)
46 | Cc1ccccc1NC(=O)C1CCN(C(=O)NC2CCCCC2)CC1 | 17.2% | 
47 | O=C(Nc1cc(-c2nn(CC(=O)N3CCCCC3)c(=O)c3ccccc23)ccc1N1CCOCC1)c1ccc(Cl)cc1 | -5.93% | 
48 | COc1ccccc1CNc1nc(Nc2ccccc2Cl)c2sccc2n1 |  | 9.2 µM (active)
49 | O=C(C[C@H]1C[C@H]2c3cc(NS(=O)(=O)c4ccc(F)cc4)ccc3O[C@H]2[C@H](CO)O1)NCc1cc(F)ccc1F |  | 16.4 µM (active)
50 | Cc1cc(N=Nc2ccc3ccccc3c2)ccc1O | -1.82% | 

Row | Compound | activity change, negative = growth inhibition | Potency
51 | Cc1cccc(NC(=O)c2ccc(COc3ccccc3[N+](=O)[O-])o2)n1 | -4.93% | 
52 | COc1ccc(-c2nc3cc(C)ccn3c2NC2CCCCC2)cc1SC1CCCCC1 |  | 29.6 µM (active)
53 | CN(CC(=O)NCc1ccc(Cl)cc1)S(=O)(=O)c1cccs1 | -1.91% | 
54 | O=[N+]([O-])c1ccc2c(c1)C(N1CCOCC1)/C(=C/C1(O)CCCCC1)O2 (stereo not given) | 1.25% | 
55 | COc1ccc(C2CC(c3ccccc3)Nc3ncnn32)cc1 (stereo not given) | -21.6% | 
56 | C(=Nc1ccc(/C=C/c2ccnc3ccccc23)cc1)Nc1ccc(/C=C/c2ccnc3ccccc23)cc1 |  | 10 µM (active)
57 | COCCNC(=O)c1onc(CSc2cccc(C)c2)c1C(=O)O | -1.59% | 
58 | COCCCNC(=O)CNC(=O)c1nn(-c2ccc(OC)cc2)c(=O)c2ccccc12 | 17.6% | 
59 | C[C@@H](C(=O)Nc1ccc2ccccc2c1)[C@@H]1C[C@@]1(C)[C@@H](NC(=O)c1cccnc1)c1ccccc1 | -18.3% | 
60 | Cc1cc(=O)oc2ccc(OCC(=O)O)cc12 | 2.43% | 
61 | C=CCn1c(SCC(N)=O)nnc1-c1cc2c(s1)CCC(CC)C2 (stereo not given) | -13.6% | 
62 | CCc1nn(CC(=O)N2CCN(c3cccc(C(F)(F)F)c3)CC2)c(=O)c2cc3occc3n12 | -19.3% | 
63 | Cc1ccc(N2CC(C(=O)Nc3cc(Cl)ccc3-n3cncn3)CC2=O)cc1 (stereo not given) | -11.7% | 
64 | CC[C@@]1(C(=O)OC)N[C@H](CN(C)C(C)=O)[C@@H]2C(=O)N(C)C(=O)[C@@H]21 | -0.511% | 
65 | O=C1Oc2ccccc2C(=O)/C1=C/c1ccccc1O |  | 5.8 µM (active)
66 | CC(=O)c1sc(N/N=C/c2ccc(C(C)C)cc2)nc1C | -22.3% | 
67 | COc1ccccc1CNCc1ccc(C(=O)O)s1 | -5.35% | 
68 | CC(=O)c1ccc(S(=O)(=O)N2CCC3(CC2)OCCO3)cc1 | -1.56% | 
69 | CCOC(=O)c1ccc(NC(=O)CCS(=O)(=O)c2ccc3c(c2)oc(=O)n3C)cc1 | -4.86% | 
70 | CC(=O)OCc1cc2cc(C)ccc2[nH]c1=O | -29.4% | 
71 | COc1ccc(C(=O)NCC2CCCO2)cc1S(=O)(=O)NCc1ccc(Cl)cc1 (stereo not given) | -18.3% | 
72 | O=C(COC(=O)/C=C/c1ccc(OC(F)F)cc1)NC1CCCCC1 | 0.0698% | 
73 | O=C(NCCc1c[nH]c2ccc(Cl)cc12)c1ccc([N+](=O)[O-])cc1 | -0.327% | 
74 | Cn1nccc1C(=O)NC1CCCc2c1cnn2-c1ccc(F)cc1F (stereo not given) |  | 1.46 µM (active)
75 | O=C(Nc1ccc(OCC(=O)N2CCOCC2)cc1)c1cc(F)c(F)cc1Cl | -7.2% | 

Row | Compound | activity change, negative = growth inhibition | Potency
76 | O=C(CC1SC(N2CCCC2)=NC1=O)Nc1ccc(C(=O)NCCc2ccc(F)cc2)cc1 (stereo not given) | -11.2% | 
77 | CCCOC(=O)c1[nH]c2c(c1C)C(=O)CC(c1cccs1)C2 (stereo not given) |  | 0.58 µM (active)
78 | COc1cc(-c2cc(C(=O)OCC(=O)Nc3ccc4c(c3)OCO4)c3ccccc3n2)cc(OC)c1OC | -18.6% | 
79 | COc1ccc(S(=O)(=O)c2c[nH]c(=S)[nH]c2=O)cc1Cl | -10.9% | 
80 | CCOc1ccc(C(=O)COC(=O)c2ccc(-n3cnnn3)cc2)cc1 | 11.6% | 
81 | C[C@H](CO)N1C[C@H](C)[C@@H](CN(C)Cc2ccc3c(c2)OCO3)OCc2cnnn2CCCC1=O | 9% | 
82 | O=C(Nc1ccccc1)Oc1cccc2cccnc12 |  | 0.651 µM (active)
83 | CCOC(=O)c1cnc2nc(SCc3ccccc3Cl)[nH]n2c1=O | -4.22% | 
84 | N#CCc1ccc(OC(=O)c2cccnc2)cc1 | -0.983% | 
85 | O=C(NCc1ccco1)C1CCCN(S(=O)(=O)c2cccc3nonc23)C1 (stereo not given) | -10.4% | 
86 | Cc1ccc(Cl)cc1N1CCN(S(=O)(=O)c2cc3[nH]c(=O)c(=O)[nH]c3cc2C)CC1 | 3.27% | 
87 | O=C(CC1SC(=Nc2ccccc2F)N(CCN2CCOCC2)C1=O)Nc1ccc(F)cc1F (stereo not given) | -10.2% | 
88 | CCn1nnnc1SCC(=O)Nc1ccc(N(C)C)cc1 | -12.1% | 
89 | Cc1ccc2c(c1)C1CN(C)CCC1N2S(=O)(=O)c1cccc(F)c1 (stereo not given) | -24.4% | 
90 | O=C(NCCN1CCOC1=O)C1CCC(=O)N(CCc2ccc(Cl)cc2)C1 (stereo not given) | -3.33% | 
91 | COCCCN(C(=O)CSCc1ccc(C)cc1)c1c(N)n(Cc2ccccc2)c(=O)[nH]c1=O | -1.77% | 
92 | Cc1ccc(S(=O)(=O)NN=C2CC(C)(C)CC(=O)C2(C)C)cc1 | 13.2% | 
93 | O=C(Cc1ccc(Cl)cc1)NC1CCS(=O)(=O)C1 (stereo not given) | -2.99% | 
94 | C#CCN(C[C@H]1[C@H](OC(=O)NC2CCCC2)[C@H](OC(=O)NC2CCCC2)C[C@H]2C(=O)N(c3ccccc3)C(=O)[C@@H]12)S(=O)(=O)c1ccc(C)cc1 | -3.61% | 
95 | CCCS(=O)(=O)NC(=O)C1(C)CCCN(C(=O)c2cc(C)on2)C1 (stereo not given) | -2.06% | 
96 | O=C(CN1CCOCC1)Nc1cccc([N+](=O)[O-])c1 | -7.67% | 
97 | CCc1ccc(NC(=O)CN2CCC(C(=O)c3ccc(OC)cc3)CC2)cc1 |  | 5.8 µM (active)
98 | O=C(CSc1nnc(-c2ccncc2)n1-c1ccc(Cl)cc1)Nc1ccc(C(=O)O)cc1 | -4.12% | 
99 | NC(=O)COC(=O)c1cc(S(=O)(=O)N2CCN(c3ccccc3)CC2)ccc1Cl | -7.08% | 
100 | O=C(Nc1ccccc1Cl)c1ccc2nsnc2c1 | 5.44% | 
